# Test results taken from PubChem BioAssay (EPA / NIEHS).
# Results filed as inconclusive are left out. The source made the active and inactive calls. How the source made its calls: active means hit-call score of the fitted dose curve at least 0.9, where 1 is the maximum; inconclusive means response in the unintended direction; inactive means score below 0.9.
# Biological target: Oxysterols receptor LXR-beta (Homo sapiens) (UniProt P55055)
# Experiment: ATG_LXRb_TRANS: Attagene TRANS-FACTORIAL HepG2 Assay for human Liver X Receptor beta (LXRb) (AID 2282981)
# Conditions: HepG2 Attagene TRANS GAL4-LXRb reporter, mRNA
# Procedure: ATG_TRANS is a cell-based, multiplexed-readout assay that uses HepG2, a human liver cell line, with measurements taken at 24 hours after chemical dosing in a 24-well plate.ATG_LXRb_TRANS is one of 30 assay component(s) measured or calculated from the ATG_TRANS assay. It is designed to make measurements of mRNA induction, a form of inducible reporter, as detected with fluorescence intensity signals by Reverse transcription polymerase chain reaction (RT-PCR) and Capillary electrophoresis technology.Data from the assay component ATG_LXRb_TRANS was analyzed into 1 assay endpoint. This assay endpoint, ATG_LXRb_TRANS, was analyzed in the positive analysis fitting direction relative to DMSO as the negative control and baseline of activity. Using a type of inducible reporter, measures of mRNA for gain-of-signal activity can be used to understand the reporter gene at the transcription factor-level as they relate to the gene NR1H2. Furthermore, this assay endpoint can be referred to as a primary readout, because this assay has produced multiple assay endpoints where this one serves a reporter gene function. To generalize the intended target to other relatable targets, this assay endpoint is annotated to the nuclear receptor intended target family, where the subfamily is non-steroidal.
# Human liver HepG2 cells are transiently transfected with multiple reporter transcription units (MRTUs) in 6-well plates using FuGene 6 reagent (Roche; 3 ml FuGene/1 mg DNA). The MRTU constructs are regulated by a cis-regulating element (promoter). […] A major difference between the CIS and TRANS system is that in CIS activities of endogenous TFs are measured, whereas the TRANS assay evaluates changes in activities of exogenous, chimeric NR-Gal4 proteins. […] At the end of 24 hour incubation, total RNA was isolated using TriZol reagent (Invitrogen). The isolated RNA is then reverse-transcribed using oligo(dT) primer and Mo-MLV reverse transcriptase (Invitrogen) with DNAse I (Ambion) treatment for 30 min. The one-tenth of the produced cDNA was amplified by PCR using Taq DNA polymerase (Invitrogen) and two reporter sequence-specific primers. The PCR products were fluorescently labeled by primer extension with 6-arboxyfluorescein (6-FAM) 5'-labeled reporter sequence-specific primer (2 min at 95 C, 20 s at 68 C and 10 min at 72 C) and these products were digested with 5U of HpaI (New England Biolabs) for 2h at 37 C. The fragments were purified using Qiaquick PCR columns (Qiagen), analyzed on an ABI 3130xL genetic analyzer (Applied Biosystems) with peak positions identified by using a set of X-rhodamine (ROX)-labeled MapMarker1000 molecular weight standards (BioVentures). The raw capillary electrophoresis data was processed using Attagraph software (Attagene).
# Sequence of Oxysterols receptor LXR-beta (Homo sapiens) (P55055 whole entry, looked up): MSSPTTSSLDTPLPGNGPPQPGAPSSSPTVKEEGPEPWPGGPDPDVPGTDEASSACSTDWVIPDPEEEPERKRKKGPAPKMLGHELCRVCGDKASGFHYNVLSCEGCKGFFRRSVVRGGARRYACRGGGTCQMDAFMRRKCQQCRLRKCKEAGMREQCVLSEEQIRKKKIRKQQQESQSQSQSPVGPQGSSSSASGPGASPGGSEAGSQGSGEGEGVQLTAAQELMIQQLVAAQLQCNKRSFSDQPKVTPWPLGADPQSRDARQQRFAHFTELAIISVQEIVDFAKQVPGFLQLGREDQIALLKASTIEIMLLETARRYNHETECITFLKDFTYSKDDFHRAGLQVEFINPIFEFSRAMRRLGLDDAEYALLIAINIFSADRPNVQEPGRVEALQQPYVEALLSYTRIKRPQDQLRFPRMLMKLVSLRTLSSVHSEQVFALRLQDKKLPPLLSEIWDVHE
SMILES,outcome,AC50
NNS(=O)(=O)c1ccc(Oc2ccc(S(=O)(=O)NN)cc2)cc1,inactive,
CC1C(C)(C)C2=C(C(=O)CCC2)C1(C)C (stereo not given),inactive,
CC(C)(CO)COC(=O)C(C)(C)CO,inactive,
c1ccc2sc(SSN3CCOCC3)nc2c1,inactive,
CC(CCC(=O)O)(c1ccc(O)cc1)c1ccc(O)cc1,inactive,
CC(=O)OC(C)c1ccccc1 (stereo not given),inactive,
C=CC(=O)OCCCCCCOC(=O)C=C,inactive,
CC1=C(O)C(=O)C(C)O1 (stereo not given),inactive,
CC(Cl)COP(=O)(OCC(C)Cl)OCC(C)Cl (stereo not given),inactive,
CCCCC(=O)O,inactive,
C=C[Si](OCCOC)(OCCOC)OCCOC,inactive,
CCOc1ccc(NC(N)=O)cc1,inactive,
COc1cc(C)ccc1O,inactive,
C[Si]1(C)O[Si](C)(C)O[Si](C)(C)O[Si](C)(C)O[Si](C)(C)O1,inactive,
CCOC(=O)c1ccc(C)cc1,inactive,
CCOC(=O)CC(=O)c1ccccc1,inactive,
C=C[C@@]1(C)CC(=O)[C@]2(O)[C@@]3(C)[C@@H](O)CCC(C)(C)[C@@H]3[C@H](O)[C@H](OC(C)=O)[C@@]2(C)O1,,973 nM (active)
CCCC1CCCC(=O)O1 (stereo not given),inactive,
CC(=O)OC1CCCCC1C(C)(C)C (stereo not given),inactive,
CC(C)(C)NC(=O)[C@H]1CC[C@H]2[C@@H]3CC[C@H]4NC(=O)C=C[C@]4(C)[C@H]3CC[C@]12C,inactive,

SMILES,outcome,AC50
C/C=C/C=C/CCCCCCCO,inactive,
Nc1nc(N)nc(-c2ccccc2)n1,inactive,
O=C(OCc1ccccc1)c1ccc(O)cc1,inactive,
CC(C)c1cccc(C(C)C)c1N,inactive,
CC(C)(c1ccccc1)c1ccc(Nc2ccc(C(C)(C)c3ccccc3)cc2)cc1,inactive,
CC(C)CCOCc1ccccc1,inactive,
C=CC(=O)OCCCCCCCC(C)C,inactive,
CC1(C)CCC[C@]2(C)[C@H]3CC(=O)O[C@]3(C)CC[C@@H]12,inactive,
CCCC=C(C=O)CC,inactive,
COC(=O)C=Cc1ccccc1,inactive,
C=C(C)C1CC=C(C)CC1 (stereo not given),inactive,
CCC[Si](OC)(OC)OC,inactive,
CC(=O)C(C)C,inactive,
Oc1ccc(/C=C/c2cc(O)cc(O)c2)cc1,inactive,
CCCCCC[C@@H](O)C/C=C\CCCCCCCC(=O)OCC(O)CO (stereo not given in full),inactive,
Oc1ccc(-c2ccccc2)c(Cl)c1,inactive,
CCCCCCCCCC(C)=O,inactive,
CC(C)C(=O)OCCc1ccccc1,inactive,
Cc1c(C(=O)c2c[nH]n(C)c2=O)ccc(S(C)(=O)=O)c1C1=NOCC1,inactive,
C=CC(=O)O[C@H]1C[C@@H]2CC[C@@]1(C)C2(C)C,inactive,
